The text below walks through data of PubChem BioAssay (NCI).

Structures are written as SMILES. About 83,000 compounds went through this panel and 20% of them were active in at least one assay; those are over-represented in the sample as a whole.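 Cell lines were cultured in 96-well plates, exposed to a single compound concentration, and assessed for percent growth 48 hours later.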 Unmarked numbers belong to inactive results. Activity calls are given as the source filed them. Rule for the calls: active = growth percent below 10; inactive = the rest.

Some test systems named below: T-47D breast; BT-549 breast; MDA-MB-435 melanoma; SW-620 colon; MCF7 breast; HCT-116 colon; HCC-2998 colon; KM12 colon.
Holding throughout (experiment): NCI-60 one-dose screen, 48 h (100 = growth as untreated, 0 = no growth, -100 = all killed)
What all share (conditions): 10 µM unless noted

With `CC(c1ccccc1)N1C(=O)CSC1=S` (configuration not stated), the growth with T-47D breast is 63.4%; in the test with BT-549 breast it was 32.9%; with MDA-MB-435 melanoma, -8.13% (active); in the test on SW-620 colon it was 17.6%; in the test on MCF7 breast it was 6.61% (active); in the test with HCT-116 colon, 5.85% (active). The growth with HCC-2998 colon was 53.2%; in the test with KM12 colon it was -38.3% (active).

Consider `CC(=O)NNC(=S)/N=C\C(C(=O)c1ccccc1)=C(/O)c1ccccc1`, for which the growth in the test with T-47D breast was 87.8%; with BT-549 breast, 92.7%; with MDA-MB-435 melanoma it was 109%; in the test on SW-620 colon, 110%; in the test on MCF7 breast, 93.6%; in the test on HCT-116 colon, 96.5%. Moreover, the values for the growth in the test on HCC-2998 colon and with KM12 colon were 102% and 99.4%, respectively.

Regarding `CCOC(=O)c1ccc(C(C)(C)C)cc1`, the growth in the test with T-47D breast was 105%; in the test with BT-549 breast it was 109%; with MDA-MB-435 melanoma, 108%; in the test with SW-620 colon, 107%; in the test with MCF7 breast, 104%; with HCT-116 colon, 102%. The growth with HCC-2998 colon is 100%; in the test with KM12 colon, 105%.

Consider `O=S(=O)(O)c1ccc(O)c(C2CCCCC2)c1`, for which the growth in the test with T-47D breast is 89.1%; with BT-549 breast, 98.2%; with MDA-MB-435 melanoma, 102%; in the test with SW-620 colon, 108%; with MCF7 breast it was 91.8%; with HCT-116 colon, 92.7%. Moreover, the growth in the test on HCC-2998 colon was 113%; in the test on KM12 colon it was 105%.

On to `O=[N+]([O-])c1ccc(-c2nc(N(CCO)CCO)c3ccccc3n2)o1`, for which the growth with T-47D breast was 8.21% (active); in the test with BT-549 breast, -88.5% (active); in the test with MDA-MB-435 melanoma, -85.5% (active); in the test with SW-620 colon, -8.14% (active); in the test with MCF7 breast, 0.425% (active); in the test on HCT-116 colon it was -7.95% (active). The growth was -93.2% (active) in the test on HCC-2998 colon and -29.1% (active) with KM12 colon.

Consider `COc1ccc(-c2csc(NC(=O)Nc3nc(-c4ccc(OC)cc4)cs3)n2)cc1`, for which the growth was 56.5% with T-47D breast; 79.9% in the test on BT-549 breast; 78.7% in the test on MDA-MB-435 melanoma; 98.1% with SW-620 colon; 71.6% with MCF7 breast; 64.2% in the test with HCT-116 colon. Also, the growth is 100% in the test with HCC-2998 colon and 64.6% in the test on KM12 colon.

For `CC(=O)c1cc(O)ccc1O`, the growth is 108% with T-47D breast; 90.9% with BT-549 breast; 108% in the test on MDA-MB-435 melanoma; 114% in the test on SW-620 colon; 101% in the test with MCF7 breast; 103% in the test on HCT-116 colon. In addition, the values for the growth with HCC-2998 colon and in the test with KM12 colon were 98.9% and 116%, respectively.

As to `COc1cc(C(=O)N2CCN(c3ccccc3)CC2)c2ccccc2n1`, the growth in the test with T-47D breast was 51.1%; with BT-549 breast, 12.7%; in the test with MDA-MB-435 melanoma, -24.2% (active); with SW-620 colon, 25.2%; with MCF7 breast, 15.8%; in the test on HCT-116 colon it was 8.75% (active). The growth is -20.3% (active) in the test on HCC-2998 colon and 2.35% (active) in the test on KM12 colon.

With `Nc1ccc(F)c(Cl)c1F`, the growth was 102% with T-47D breast; 88.8% in the test on BT-549 breast; 109% in the test on MDA-MB-435 melanoma; 104% in the test with SW-620 colon; 102% with MCF7 breast; 94.9% in the test on HCT-116 colon. Also, the growth was 100% in the test on HCC-2998 colon and 108% with KM12 colon.

Turning to `CC(=O)c1cccc(N(C)S(=O)(=O)c2ccc(C)cc2)c1`, the growth in the test with T-47D breast was 87.8%; in the test with BT-549 breast, 82.8%; in the test on MDA-MB-435 melanoma, 8.55% (active); in the test on SW-620 colon it was 81.7%; in the test on MCF7 breast, 60.5%; in the test on HCT-116 colon, 94%. For the same compound, the figures for the growth in the test with HCC-2998 colon and in the test on KM12 colon were 82.6% and 49.8%, respectively.

With `Cc1onc(-c2c(F)cccc2Cl)c1-c1ncc(-c2ccc(Br)cc2)o1`, the growth in the test with T-47D breast was 29.6%; in the test with BT-549 breast, 40.7%; with MDA-MB-435 melanoma it was 40.8%; with SW-620 colon, 35.6%; in the test with MCF7 breast it was 20.9%; in the test on HCT-116 colon it was 17.8%. Besides, the values for the growth in the test with HCC-2998 colon and in the test with KM12 colon were 58.6% and 36.4%, respectively.

As for `COC1OC(COC(C)=O)C(OC(C)=O)C(OC(C)=O)C1OC(C)=O` (configuration not stated), the growth in the test with T-47D breast was 91.7%; with BT-549 breast it was 101%; in the test with MDA-MB-435 melanoma, 105%; in the test with SW-620 colon it was 109%; in the test on MCF7 breast, 93%; with HCT-116 colon, 87.4%. Besides, the growth in the test with HCC-2998 colon was 101%; with KM12 colon, 106%.

In the case of `O=C(Nc1c(Cl)cc(Cl)cc1Cl)ON=C1CCCCC1`, the growth was 98.6% in the test with T-47D breast; 113% in the test on BT-549 breast; 107% in the test on MDA-MB-435 melanoma; 114% with SW-620 colon; 102% in the test on MCF7 breast; 107% with HCT-116 colon. In addition, the results for the growth with HCC-2998 colon and in the test on KM12 colon were 117% and 96.5%, respectively.

Regarding `O=C(OC1CCCC1)c1ccccc1Cl`, the growth was 96% in the test on T-47D breast; 104% in the test on BT-549 breast; 105% in the test with MDA-MB-435 melanoma; 106% in the test with SW-620 colon; 96.2% with MCF7 breast; 98.7% in the test on HCT-116 colon. The growth was 103% with HCC-2998 colon and 105% in the test with KM12 colon.

As to `CCCc1cccc(CCC)c1NC(=O)Nc1cc(Cl)cc(Cl)c1`, the growth with T-47D breast is 82.3%; with BT-549 breast it was 86.6%; in the test on MDA-MB-435 melanoma, 104%; with SW-620 colon, 123%; in the test with MCF7 breast it was 99.1%; with HCT-116 colon, 91.2%. Moreover, the growth in the test on HCC-2998 colon is 116%; with KM12 colon, 101%.

Turning to `CSc1nsc(N)n1`, the growth was 98.8% in the test on T-47D breast; 100% in the test on BT-549 breast; 102% in the test with MDA-MB-435 melanoma; 92.9% in the test with SW-620 colon; 95.8% with MCF7 breast; 104% in the test on HCT-116 colon. For the same compound, the results for the growth with HCC-2998 colon and with KM12 colon were 106% and 101%, respectively.

For the compound `CC1(C)CCC(C)(C)NC(=S)N1`, the growth in the test with T-47D breast is 98.5%; in the test on BT-549 breast, 105%; with MDA-MB-435 melanoma, 111%; in the test on SW-620 colon, 111%; with MCF7 breast, 103%; in the test with HCT-116 colon it was 98.9%. Also, the growth in the test with HCC-2998 colon is 109%; in the test on KM12 colon, 99.1%.

For `CN(C)c1ccc(O)c2c1CC1CC3C(N(C)C)C(=O)C(C(N)=O)=C(O)C3(O)C(=O)C1=C2O` (configuration not stated), the growth in the test with T-47D breast is 50.5%; in the test with BT-549 breast it was 29.2%; in the test on MDA-MB-435 melanoma it was 44.8%; in the test on SW-620 colon, 47.8%; in the test with MCF7 breast, 53.4%; in the test with HCT-116 colon, 34.1%. Further, the growth was 49.7% in the test on HCC-2998 colon and 50% in the test with KM12 colon.

As to `O=C(O)CSCC(=O)Nc1cc(C(F)(F)F)ccc1Cl`, the growth with T-47D breast was 102%; in the test with BT-549 breast it was 114%; in the test with MDA-MB-435 melanoma, 111%; in the test with SW-620 colon, 125%; with MCF7 breast, 102%; in the test with HCT-116 colon, 107%. Besides, the values for the growth in the test on HCC-2998 colon and with KM12 colon were 118% and 105%, respectively.

`Cn1c(=O)c2[nH]c(CC(=O)O)nc2n(C)c1=O`: the growth is 102% in the test with T-47D breast; 107% in the test with BT-549 breast; 112% in the test on MDA-MB-435 melanoma; 108% in the test on SW-620 colon; 101% with MCF7 breast; 104% in the test on HCT-116 colon. Further, the growth was 101% with HCC-2998 colon and 105% in the test with KM12 colon.

`COC1OC(C(COC(C)=O)OC(C)=O)C(OC(C)=O)C(OC(C)=O)C1OC(C)=O` (configuration not stated): the growth in the test on T-47D breast is 103%; in the test with BT-549 breast, 106%; with MDA-MB-435 melanoma it was 114%; in the test on SW-620 colon it was 104%; in the test with MCF7 breast it was 96%; with HCT-116 colon, 106%. For the same compound, the growth in the test with HCC-2998 colon was 115%; in the test on KM12 colon, 117%.

Take `O=C(O)c1cc(I)ccc1O`: the growth was 112% in the test on T-47D breast; 85.9% in the test on BT-549 breast; 100% in the test with MDA-MB-435 melanoma; 116% in the test on SW-620 colon; 95.7% in the test with MCF7 breast; 111% in the test with HCT-116 colon. In addition, the growth in the test on HCC-2998 colon is 95.1%; in the test on KM12 colon it was 108%.

As to `O=S(Cc1ccccc1)/C(=C/NC(=S)Nc1ccccc1)c1ccccc1` (configuration not stated), the growth in the test on T-47D breast is 90.2%; in the test with BT-549 breast it was 97.6%; in the test with MDA-MB-435 melanoma, 104%; with SW-620 colon, 104%; with MCF7 breast it was 102%; with HCT-116 colon, 91.1%. Moreover, the growth in the test on HCC-2998 colon is 102%; in the test on KM12 colon it was 99%.

Turning to `CS(=O)(=O)c1ccc(/C=C\C(=O)O)cc1`, the growth is 103% in the test on T-47D breast; 102% in the test with BT-549 breast; 101% in the test with MDA-MB-435 melanoma; 81.5% in the test with SW-620 colon; 95.8% with MCF7 breast; 93.7% in the test with HCT-116 colon. Besides, the results for the growth with HCC-2998 colon and with KM12 colon were 110% and 94%, respectively.
